Assay outcomes (PubChem)
HT1080 IDH1KD tx: HT-1080 IDH1 knockdown cell toxicity (counter line); HT-1080 IDH1 knockdown viability, ATP luminescence, 48 h; Potency, µM (doses to about 46.1 µM), usual class: cytotoxic; actives 2% (n = 360,000)
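Assay cells: HT-1080 with IDH1 knockdown, 750 per well, RPMI/5% FBS. Exposure: 48 h at 37 °C following 2 h pre-incubation. Read: CellTiter-Glo luminescence; fitted concentration-response, curve class assigned.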
ATXN viability: viability counter-screen for ATXN expression inhibitors | S2 cells (HEK-293 line with an ATXN2-luciferase reporter) viability, CellTiter-Fluor protease fluorescence, 24 h | Potency, µM (highest dose often 56.7 µM), actives largely listed as cytotoxic | actives 0.49% (n = 400,000); further: nearly all actives have a fitted effect of over 40% in size
ATXN2 expr inh: ATXN2 expression inhibition; HEK-293 ATXN2-luciferase reporter, luminescence, 24 h; Potency, µM (top dose mostly 57 µM), hits mostly inhibitors; actives 0.72% (n = 360,000); further: nearly all actives have a fitted effect of over 55% in size
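qHTS (up to 57 uM final) was run with 24 h compound exposure of reporter cells at 37 °C. Each well was multiplexed: SteadyGlo luminescence measured ATXN2-luciferase expression after a fluorogenic Gly-Phe-AFC viability readout (25 uM final).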
HT1080-NT tox: kills 2HG-producing HT-1080-NT fibrosarcoma cells; HT-1080-NT fibrosarcoma viability, CellTiter-Glo ATP luminescence, 48 h; Potency, µM (highest dose often 46.1 µM), hits mostly cytotoxic; actives 1.6% (n = 360,000);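 further: NT is the 2HG producing partner of a matched IDH1 knockdown line; nearly all actives have a fitted effect of over 55% in size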
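A 48-hour cytotoxicity screen used HT-1080-NT cells plated 2 hours before compound delivery. ATP-based CellTiter-Glo luminescence measured viability, normalized to DMSO and no-cell controls.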
TGFb SMAD3 inh: TGF-b pathway inhibition; HepG2 CAGA-GFP TGF-b/SMAD3 reporter, GFP fluorescence, 18 h; TGF-beta stimulated, 500 pg/mL final; Potency, µM (titrated, usually from 46.1 µM), hits mostly inhibitors; actives 1.2% (n = 410,000); further: nearly all actives have a fitted effect of over 65% in size
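TGF-beta reporter screen: HEPG2 CAGA-GFP, 1% FBS, 500 pg/mL TGF-beta final, 18 h; per-cell GFP summed per well; curves fitted and categorized by class.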
HepG2 tox: kills HepG2 cells in TGF-b inhibitor counter-screen | Potency, µM (top dose mostly 46.1 µM), most hits filed as cytotoxic | AID 588856 | HepG2 CAGA-GFP viability, ATP luminescence, 18 h | actives 0.76% (n = 410,000)
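HepG2 CAGA-GFP cells (1000/well, DMEM with 1% FBS) received compound, then TGF-beta at 500 pg/mL final, and were incubated 18 hours at 37 degrees C. Viability was read by CellTiter-Glo luminescence. Media-only wells were set as complete cell-killing and DMSO as no toxicity.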
Numbers stand for hits; . = inactive; ? = inconclusive; / = no result shown; ! = a repeat was not active; [ ] = another dose, or the depositor's remark. An excerpt weighted towards active compounds, which were near 3.9% of everything screened. The call rests on the fitted dose curve; in most records, active means well fitted curve in the direction sought with a large enough effect; inconclusive means small, poorly fitted or top-dose-only effect, or another doubt; inactive means no such curve, though single readings can be large; an effect the other way counts as inactive or inconclusive.

SMILES	HT1080 IDH1KD tx	ATXN viability	ATXN2 expr inh	HT1080-NT tox	TGFb SMAD3 inh	HepG2 tox
COc1ccc(CCNc2ncnc3sc(C(=O)N4CCCCC4)c(C)c23)cc1OC	/	.	/	/	/	/
CSc1ncccc1C(=O)NCC1Cc2cc(-c3cnccn3)cc(Cl)c2O1 (stereo not given)	/	.	/	/	/	/
CCCCC(=O)O[C@H]1CC[C@H]2[C@@H]3CCc4cc(O)ccc4[C@H]3CC[C@]12C	?	?	?	20.6µM	.	.
CCOC(=O)N(C)c1c(CC)nc2c(OCc3cccc(Cl)c3)cccn12	.	?	?	.	.	.
COc1ccc(CC(N)c2csc(NC(=O)c3cccc(OC(F)(F)F)c3)n2)cc1 (stereo not given)	21µM	.	?	21µM	?	.
COc1ccc(C(CNC(=O)C(C)c2ccc3cc(OC)ccc3c2)N(C)C)cc1 (stereo not given)	.	.	.	.	.	.
C[C@H](CO)N1C[C@H](C)[C@@H](CN(C)C(=O)Nc2ccc(C(F)(F)F)cc2)Oc2c(NC(=O)Nc3ccc(C(F)(F)F)cc3)cccc2C1=O	?	16µM	?	?	14µM	.
CCCCNC(=S)Nc1cccc(S(=O)(=O)NC2=NCCC2)c1	.	.	.	.	.	3.5µM
Cc1ccc(C)c(N2CCN(C(=O)CCc3nnc4n(C)c(=O)c5ccccc5n34)CC2)c1	/	/	/	/	.	.
Brc1ccc(C2=Nn3c(nnc3-c3n[nH]c4c3CCC4)SC2)cc1	0.65µM	?	.	1.2µM	.	.
COc1cccc(-n2nc(C(N)=O)c(O)cc2=O)c1	.	.	.	.	.	.
CS(=O)(=O)c1ccc(-c2sc3ccccc3c2C#CCCO)cc1	.	?	?	.	11µM	.
CC(C)c1ccc(NC(=O)CCc2ccccc2)cc1	5.8µM	.	.	?	.	.
O=C1c2cccc3cccc(c23)C(=O)N1OS(=O)(=O)c1ccc(Cl)cc1	.	.	.	.	.	.
COC(=O)CNC(=O)Nc1cc(C(=O)NCc2ccc(C)cc2)ccc1N1CCCC1	/	.	.	/	.	.
COc1cc(C(C[N+](=O)[O-])c2c(C)cc3ccccn23)ccc1O (stereo not given)	9.2µM	?	.	?	.	.
Cn1c(=O)c2sccc2n2c(CCCC(=O)Nc3ccc(Oc4ccccc4)cc3)nnc12	/	/	/	/	12.6µM	.
Cc1cc(C)c(S(=O)(=O)NCCc2sc3nc(-c4ccc(F)cc4)nn3c2C)c(C)c1	/	/	/	/	11µM	.
N=c1c2c(-c3ccccc3)c(-c3ccccc3)n(Cc3ccccc3)c2ncn1CCO	?	8.91µM	?	.	?	.
Cc1ccc(/C=N/NC(=O)c2ccc3c(c2)OCCO3)s1	13µM	?	.	?	.	.
Cc1cccc(-n2ncc3c(N4CCOCC4)ncnc32)c1	.	.	10µM	.	.	.
CN(C)CC1CCC/C(=C\c2ccc(OC(=O)/C=C/c3ccc(Cl)c(Cl)c3)cc2)C1=O (stereo not given)	.	?	.	.	.	.
c1ccc2[nH]c(-c3ccc4c(c3)OCO4)nc2c1	25.9µM	?	.	25.9µM	.	.
COc1ccc(OC)c(S(=O)(=O)N2CCN(c3ccccc3)CC2)c1	.	/	.	.	.	.
CCOC(=O)CNC(=O)C1CCCCC1	/	/	/	/	.	.
SMILES	HT1080 IDH1KD tx	ATXN viability	ATXN2 expr inh	HT1080-NT tox	TGFb SMAD3 inh	HepG2 tox
COc1ccc2c(c1)c1c(c(=O)n(Cc3ccccc3)c(=O)n1Cc1cc(C)ccc1C)n2C	/	.	.	/	.	.
COc1ccc(OC(=O)C(C)N2C(=O)c3ccccc3C2=O)cc1 (stereo not given)	.	.	.	.	.	.
Cc1cc2c(cc1C)N(Cc1ccc(Cl)cc1)C1=NCCCN12	?	?	?	26µM	?	.
C(=N\Nc1ccc2ccccc2n1)/c1ccc2c(c1)OCCO2	.	?	?	.	16µM	.
C=CCC[C@H](Cc1ccc(F)cc1)C(=O)OC[C@@H](NC(=O)[C@@H](CC=C)CC(=O)N(CCO)Cc1ccccc1)C(C)(C)C	?	20µM	?	?	?	.
CCOC(=O)c1c(-c2ccccc2)oc2ccc(NS(=O)(=O)c3ccc(OC)cc3)cc12	/	/	/	/	12.6µM	.
O=C(N/N=C/c1cn(-c2ccccc2)nc1-c1cc2ccccc2o1)c1c[nH]c2ccccc12	.	.	.	.	.	.
COC(=O)c1ccc2nc(C3CCCCC3)c(Cc3ccccc3C(F)(F)F)n2c1	?	?	?	?	22µM	.
COc1cccc(CNC(=O)c2cc3c(=O)n(Cc4cccnc4)ccc3nc2C)c1	/	.	?	/	?	.
O=C(Nc1cccc(-c2ccc(N3CCCCC3)nn2)c1)C(F)(F)F	.	?	/	.	.	8.9µM
Cc1ccc(-c2cn3nc(N4CCCC(C(=O)NCc5ccc(F)cc5)C4)sc3n2)cc1 (stereo not given)	/	/	/	/	.	.
Cc1ccc(CN2C3=NCCCN3c3ccccc32)cc1	.	.	.	.	?	.
CCOCCc1nn2c(=O)cc(COC(=O)C(CC)c3ccccc3)nc2s1 (stereo not given)	/	.	.	/	.	.
C=C1C(=O)C=C2CN(C(=O)c3ccccc3)[C@@](Cc3ccc(F)cc3)(C(=O)OC)[C@@H]12	5.8µM	4.47µM	3.16µM	11.6µM	1.78µM	3.16µM
CCCCCCN1C[C@H](n2cc(C3CC3)nn2)[C@@H](O)C[C@@H]1c1ccc(C)cc1	?	/	?	?	14µM	16µM
CCCCn1c(=N)n(CC(O)COc2ccc(C)cc2)c2ccccc21 (stereo not given)	11µM	/	/	?	?	13µM
CC(C)(CNC(=O)c1ccc([N+](=O)[O-])c(Cl)c1)CNC(=O)c1ccc([N+](=O)[O-])c(Cl)c1	?	?	?	20.6µM	?	.
c1ccc2nc(-c3nc4ccccc4[nH]3)ccc2c1	13µM	.	?	26µM	.	.
O=C(CSc1nc(-c2ccccc2)c(-c2ccccc2)[nH]1)NCCN1C(=O)CSC1=O	6.5µM	.	.	4.6µM	?	.
CCCCCCCCN1[C@@H](CC(=O)O)c2cc(C(F)(F)F)ccc2S1(=O)=O	.	.	.	.	11µM	.
CCOC(=O)c1ccc(CN(Cc2ccccc2C)S(=O)(=O)c2ccc(F)c(C)c2)cc1	/	/	/	/	.	.
O=C1CCCC[C@@H](O)[C@H](O)C[C@H](c2ccccc2)O1	.	.	.	.	/	/
CC(C)C[C@@H](CN1CCCC1CN1C(=S)NC[C@@H]1Cc1ccc(O)cc1)N1C[C@H](Cc2ccccc2)N(CC2CCCCC2)C1=S (stereo not given in full)	?	?	.	.	?	.
CC1=CC(C)(C)Nc2ccc(OC(=O)C(C)N3C(=O)c4ccccc4C3=O)cc21 (stereo not given)	18µM	/	?	21µM	18µM	.
COc1ccc(C2c3ccc4ccccc4c3Oc3ncn(Cc4ccco4)c(=N)c32)cc1OC (stereo not given)	21µM	.	.	21µM	.	.
CCc1nnc(N/N=C/c2cccs2)n1N	.	.	.	.	12.6µM	.
Oc1ccc(/C=N/Nc2nccnc2Cl)cc1	26µM	.	.	16µM	.	.
